High-throughput results from PubChem.
HepG2 tox = HepG2 cytotoxicity, counter-screen for TGF-b inhibitors. AID 588856. HepG2 CAGA-GFP viability, ATP luminescence, 18 h. Potency, µM (top dose mostly 46.1 µM), for the others: top-dose activity change, negative = cytotoxicity, actives largely listed as cytotoxic. actives 0.76% (n = 410,000)
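HepG2 CAGA-GFP cells (1000/well, DMEM with 1% FBS) received compound, then TGF-beta at 500 pg/mL final, and were incubated 18 hours at 37 degrees C. Viability was read by CellTiter-Glo luminescence. Media-only wells were set as complete cell-killing and DMSO as no toxicity.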
TGFb SMAD3 inh = inhibitors of TGF-b signaling. Potency, µM (doses to about 46.1 µM), for inactives: at the top dose activity, negative = inhibition, usual class: inhibitors. AID 588855. HepG2 CAGA-GFP TGF-b/SMAD3 reporter, GFP fluorescence, 18 h; TGF-beta stimulated, 500 pg/mL final. actives 1.2% (n = 410,000); further: on the % scale 0 is the no-effect control and ±100 the full control effect; nearly all actives have a fitted effect of over 65% in size
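GFP signal (ex488/em500-530) from TGF-beta-stimulated HEPG2 CAGA-GFP cells, 500 pg/mL final, 18 h at 37 degrees C in DMEM plus 1% FBS, normalized to unstimulated and DMSO-stimulated controls.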
ATXN viability = viability counter-screen for ATXN expression inhibitors; S2 cells (HEK-293 line with an ATXN2-luciferase reporter) viability, CellTiter-Fluor protease fluorescence, 24 h; Potency, µM (titrated, usually from 56.7 µM), most hits filed as cytotoxic; actives 0.49% (n = 400,000); further: nearly all actives have a fitted effect of over 40% in size
GLP1R ag = agonists of human GLP-1 receptor. HEK293 GLP-1R CRE-luciferase, luminescence, 4-6 h; cells express a hypersensitive GLP-1R form. Potency, µM (top dose mostly 45.6 µM), inactives show top-dose activation, most hits filed as activators. P43220. AID 624172. actives 0.007% (n = 380,000); further: % of control where 0% means no effect
Target sequence (P43220 whole entry, looked up): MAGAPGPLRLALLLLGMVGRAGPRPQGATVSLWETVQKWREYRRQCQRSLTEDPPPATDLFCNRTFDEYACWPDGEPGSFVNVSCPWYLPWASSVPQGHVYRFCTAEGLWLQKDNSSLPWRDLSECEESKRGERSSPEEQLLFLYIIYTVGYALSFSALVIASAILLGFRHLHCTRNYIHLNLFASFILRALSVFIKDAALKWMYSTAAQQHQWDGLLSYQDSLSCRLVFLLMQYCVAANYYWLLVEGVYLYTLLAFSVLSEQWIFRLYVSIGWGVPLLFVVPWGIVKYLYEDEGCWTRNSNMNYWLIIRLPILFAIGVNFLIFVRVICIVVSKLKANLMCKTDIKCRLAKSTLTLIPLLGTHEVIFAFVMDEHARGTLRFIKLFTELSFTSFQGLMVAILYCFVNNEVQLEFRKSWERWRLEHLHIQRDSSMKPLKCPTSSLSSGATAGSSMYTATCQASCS
GLP1R inv ag = inverse agonists of human GLP-1 receptor. HEK293 GLP-1R CRE-luciferase, luminescence, 24 h; GLP-1R form is constitutively active. P43220. Potency, µM (highest dose often 38.3 µM), inactives show at the highest dose activity change, negative = inhibition, most hits filed as inhibitors. actives 1.6% (n = 410,000). AID 624417; further: on the % scale 0 is the no-effect control and ±100 the full control effect; nearly all actives have a fitted effect of over 55% in size
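HEK293 cells stably co-expressing constitutively active GLP-1R and a cAMP-responsive luciferase reporter were seeded in DMEM with 10% Nu serum, given compounds after 12 h, and incubated 24 h at 37 deg C. Luminescence was then read.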
ATXN2 expr inh = reduces ATXN2 reporter expression in HEK-293 cells. actives 0.72% (n = 360,000). AID 1745845. HEK-293 ATXN2-luciferase reporter, luminescence, 24 h. Potency, µM (series often up to 57 µM), inactives show at the highest dose activity change, negative = inhibition, actives largely listed as inhibitors; further: on the % scale 0 is the no-effect control and ±100 the full control effect; nearly all actives have a fitted effect of over 55% in size
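qHTS (up to 57 uM final) was run with 24 h compound exposure of reporter cells at 37 °C. Each well was multiplexed: SteadyGlo luminescence measured ATXN2-luciferase expression after a fluorogenic Gly-Phe-AFC viability readout (25 uM final).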
An asterisk follows results filed as active; i = inactive; u = inconclusive; x = not tested or not shown; ! = a repeat was not active. An excerpt weighted towards active compounds, which were near 3.7% of everything screened. The call rests on the fitted dose curve; in most records, active means well fitted curve in the direction sought with a large enough effect; inconclusive means small, poorly fitted or top-dose-only effect, or another doubt; inactive means no such curve, though single readings can be large; an effect the other way counts as inactive or inconclusive. Potency means the concentration at half of the fitted maximal effect.

SMILES	HepG2 tox	TGFb SMAD3 inh	ATXN viability	GLP1R ag	GLP1R inv ag	ATXN2 expr inh
COc1ccc(NC(=O)CCS(=O)(=O)c2ccc3c(c2)NC(=O)C(C)S3)cc1OC (stereo not given)	-10.5%	11.0%	i	0.2%	4.1%	-10.2%
COCCCN1C(=O)c2[nH]nc(-c3ccccc3O)c2C1c1ccc(OCc2ccccc2)cc1 (stereo not given)	-111.7%	20µM*	x	x	u	x
Cc1ccc(-n2ncc(C(=O)NCCN3CCc4ccccc4C3)c2C2CCN(C(=O)OC(C)(C)C)CC2)cc1	-100.1%	u	x	x	u	x
Cc1ccc(C)c(OCCCNCc2ccccc2)c1	-17.4%	5.4%	i	-0.4%	-27.8%	x
Cc1cc2c(cc1C)C(c1ccccc1OC(C)C)CC(=O)N2 (stereo not given)	-47.9%	u	i	2.7%	10µM*	-15.8%
Cc1cc(NCCCCCCCNc2cc(C)nc3cc([N+](=O)[O-])ccc23)c2ccc([N+](=O)[O-])cc2n1	-116.8%	8.91µM*	21.2µM*	-36.2%	u	u
O=C(O)C(=O)Nc1cccc(C2=NN=N[N]2)c1	x	x	i	-0.3%	x	-4.9%
CC(C)CCN1C(Nc2ccccc2)=NC[C@@H]1CC(C)C	-17.9%	-16.5%	i	-2.1%	8.3%	-10.9%
CO[C@H]1OC2O[C@@]3(C)CC[C@H]4[C@H](C)CC[C@@H]([C@H]1C)[C@@]24OO3 (stereo not given in full)	x	x	x	-7.6%	x	x
C#CCOCCOCCOCCNc1nc(N2CCN(C(=O)CCCCCCCCCCNC(=O)Cn3cc(C[C@@H](C)O)nn3)CC2)nc(N2CCN(C(=O)CCCCCCCCCCNC(=O)[C@H](CCCN=C(N)N)n3cc(C[C@@H](C)CC)nn3)CC2)n1	-50.9%	14.1µM*	20µM*	2.6%	u	u
Cn1cc(CN2CCC(C3(c4ccccn4)NC(=O)N(CC4CCCO4)C3=O)CC2)c2ccccc21 (stereo not given)	x	x	i	x	x	x
CC(C)c1nc(CN(C)C(=O)N[C@H](C(=O)N[C@@H](Cc2ccccc2)C[C@H](O)[C@H](Cc2ccccc2)NC(=O)OCc2cncs2)C(C)C)cs1	x	x	u	-2.5%	x	27.3µM*!
CCc1ccc(-c2cc(C(F)(F)F)n3nc(C(=O)Nc4cnn(Cc5ccc(C)cc5)c4)cc3n2)s1	-21.7%	2.4%	u	-13.0%	4.6%	11.2µM*
Clc1ccc(OCCOCCN2CCc3ccccc3C2)c(Cl)c1	-27.1%	u	i	10.5%	11.2µM*	-21.3%
CCC1=NN(C(=O)c2ccc(Cl)cc2)C(O)(c2ccc(C)cc2)C1 (stereo not given)	12.6µM*	11.2µM*	i	8.1%	2.82µM*	4.6%
CCCCOC(=O)c1ccc(Nc2ncnc3[nH]ncc23)cc1	-18.0%	-2.1%	i	19.6%	8.5%	9.5%
CCOCCCNC(=S)NNC(=O)CCn1nc(C)c(Br)c1C	7.1%	-19.6%	i	2.7%	5.62µM*	-6.6%
O=C(Cn1cc(S(=O)(=O)N2CCN(c3ccccc3F)CC2)c2ccccc2c1=O)Nc1cccc(C(F)(F)F)c1	-30.0%	u	u	-6.3%	-25.4%	-10.5%
C=C1C=C(C)n2ncc(C(=O)Nc3cccc4cnccc34)c2N1	-2.7%	19.2%	x	x	x	x
CCN1C(Br)=CCc2ccccc21	0.1%	0.6%	x	x	x	x
O=C1CC(SC(=Nc2ccccc2)Nc2ccccc2)C(=O)N1c1cccc(Cl)c1 (stereo not given)	-0.3%	0.2%	i	-0.8%	5.01µM*	-10.9%
Cc1[nH]c2ccc(C(=O)N3CCN(c4ccccc4F)CC3)cc2c1C	-10.4%	0.0%	x	x	u	x
Nc1cc2nsnc2cc1Br	-78.3%	11.2µM*	i	-8.7%	20.0%	-18.1%
O=C(Nc1ccccc1)C1=C[C@H](c2ccc(C(F)(F)F)cc2)C[C@H](OCc2ccc(CO)cc2)O1	-32.4%	12.6µM*	u	13.1%	u	u
C1=CCN(c2nc(N3CCOCC3)nc(N3CCCc4ccccc43)n2)CC1	-5.3%	3.0%	i	7.2%	11.2µM*	x
COc1cccc(C2C(C#N)=C(N)OC3=C2C(=O)CC(c2ccco2)C3)c1OCc1ccc(F)cc1 (stereo not given)	-2.2%	-3.6%	i	0.6%	u	-18.4%
